Experimental data from PubChem BioAssay (NCI).
The panel holds about 83,000 compounds, 20% with a hit somewhere; the sample as a whole holds those more often.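 Activity criterion: percent growth below 10, measured after cells in 96-well plates were exposed to a single compound concentration for 48 hours.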 Calls of active or inactive are those of the source.

Key:
Assay in all cases: NCI-60 one-dose screen, 48 h (100 = growth as untreated, 0 = no growth, -100 = all killed)
[1] = system: SK-MEL-2 melanoma; details: 10 µM unless noted
[2] = system: EKVX NSCLC; details: 10 µM unless noted
[3] = system: SN12C renal; details: 10 µM unless noted
[4] = system: UO-31 renal; details: 10 µM unless noted
[5] = system: TK-10 renal; details: 10 µM unless noted
[6] = system: ACHN renal; details: 10 µM unless noted
[7] = system: CAKI-1 renal; details: 10 µM unless noted
[8] = system: A498 renal; details: 10 µM unless noted
[9] = system: CCRF-CEM leukemia; details: 10 µM unless noted
[10] = system: MOLT-4 leukemia; details: 10 µM unless noted
[11] = system: SR leukemia; details: 10 µM unless noted
[12] = system: RPMI-8226 leukemia; details: 10 µM unless noted
[13] = system: OVCAR-8 ovarian; details: 10 µM unless noted
[14] = system: OVCAR-5 ovarian; details: 10 µM unless noted
[15] = system: OVCAR-4 ovarian; details: 10 µM
[16] = system: SK-OV-3 ovarian; details: 10 µM unless noted
[17] = system: OVCAR-3 ovarian; details: 10 µM unless noted
[18] = system: HS 578T breast; details: 10 µM unless noted
[19] = system: NCI/ADR-RES ovarian; details: 10 µM unless noted
[20] = system: IGROV1 ovarian; details: 10 µM unless noted

Measured: growth

CCOc1ccc2sc(NS(=O)(=O)c3ccc(N)cc3)nc2c1
inactive: [1] 109% | [2] 103% | [3] 98.2% | [4] 91.2% | [5] 124% | [6] 108% | [7] 89.4% | [8] 115% | [9] 99.1% | [10] 104% | [11] 95.4% | [12] 96.5% | [13] 105% | [14] 109% | [15] 105% | [16] 101% | [17] 115% | [18] 106% | [19] 113%

COc1ccc2nc3cc(Cl)ccc3c(Nc3ccc(O)c(CN4CCCC4)c3)c2c1
inactive: [2] 51.3% | [3] 47.8% | [5] 10.2% | [8] 62.3% | [14] 57.4% | [16] 73.2%
active: [1] -57.6% | [4] -46.2% | [6] -38.9% | [7] 8.96% | [9] -6.84% | [10] 0.985% | [11] 0.0468% | [12] -25.2% | [13] -2.17% | [15] -4.45% | [17] -32.1% | [19] 3.27%

CCN(CC)CC(C)Nc1ccc(C)c2sc3ccccc3c(=O)c12 (stereo not given)
inactive: [1] 116% | [2] 81.8% | [3] 49.6% | [4] 19.5% | [5] 68.1% | [6] 37.8% | [7] 39.3% | [8] 60.1% | [9] 34.4% | [10] 24.6% | [11] 33.4% | [12] 11% | [13] 64.2% | [14] 68.9% | [15] 75.9% | [20] 19.1% | [17] 77.5% | [18] 73.8% | [19] 68.7%

COc1ccc(-c2cc(-c3ccccc3)nc(NCCNc3ccnc4cc(Cl)ccc34)n2)cc1
active: [1] -77.3% | [2] -88.1% | [3] -92.9% | [4] -91.9% | [5] -81.7% | [6] -94.2% | [7] -86.5% | [8] 5.73% | [9] -30.7% | [10] -44.4% | [11] -7.13% | [12] -34.4% | [13] -60.2% | [14] -96.6% | [15] -48.8% | [20] -74.1% | [17] -82.6% | [18] -53.9% | [19] -71.9%

Cc1cccc(C[C@H](NC(=O)Nc2ccc(C)cc2F)C(=O)N[C@@H]2C(=O)N3C[C@H](O)C[C@H]3C(=O)N3CCN(C)C[C@H]3C(=O)N[C@@H](C)C(=O)N3C[C@H](C)C[C@H]3C(=O)O[C@H]2C)c1
inactive: [1] 39.9% | [2] 69.6% | [3] 21.5% | [4] 93% | [5] 94.1% | [6] 106% | [7] 82.1% | [8] 32.8% | [9] 62.5% | [10] 40.4% | [11] 34.5% | [12] 28.2% | [13] 50.8% | [14] 42.7% | [15] 12.9% | [20] 52.3% | [17] 24.4% | [18] 50.8% | [19] 114%

Cn1cc(-c2noc(C(=O)c3cn(C)c4ncc(Br)cc34)n2)c2ccccc21
inactive: [1] 95.4% | [2] 85.5% | [3] 94.8% | [4] 79.3% | [5] 107% | [6] 102% | [7] 89.5% | [8] 75.3% | [10] 105% | [11] 95.6% | [12] 84.6% | [13] 101% | [14] 90.2% | [15] 100% | [20] 87.8% | [17] 106% | [18] 99.7% | [19] 106%
active: [9] -49.1%

CC(C)(C)c1cc(C(=O)Nc2ccccc2C(=O)NCCN)cc(C(C)(C)C)c1
active: [3] -30.8% | [6] -90.3% | [8] -11.6% | [9] -8.48% | [11] -28.6% | [12] -25% | [13] -43.7%
inactive: [1] 20.3% | [2] 17.8% | [4] 27.9% | [5] 75.5% | [7] 45.4% | [10] 20.6% | [14] 27% | [15] 43.3% | [20] 46.8% | [17] 18.9% | [18] 75.3% | [19] 23.2%

Cc1cc(-c2ccc(N=Nc3c(S(=O)(=O)O)cc4cc(S(=O)(=O)O)cc(N)c4c3O)c(C)c2)ccc1N=Nc1cc(S(=O)(=O)O)c2ccccc2c1O
inactive: [1] 111% | [2] 81.1% | [3] 98.1% | [4] 73.1% | [5] 102% | [6] 95.4% | [7] 78.9% | [8] 96.4% | [9] 106% | [10] 102% | [11] 106% | [12] 98.5% | [13] 96.6% | [14] 86.8% | [15] 105% | [16] 93.4% | [18] 90.7% | [19] 97.2%
